Among the data in PubChem BioAssay (NCI) are growth values, retold here.

Where “and” joins values, the source holds several entries; their conditions need not be identical. Equal entries are not always repeated. About 83,000 compounds went through this panel and 20% of them were active in at least one assay; those are over-represented in the sample as a whole.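 Assay: single dose, 48 h. Readout: percent growth (0 = no net growth; negative = cell death). Active: <10.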 Calls of active or inactive are those of the source.

For one test, the system named is BT-549 breast. The test can be described thus: NCI-60 one-dose screen, 48 h (100 = growth as untreated, 0 = no growth, -100 = all killed). The settings on record: 1 µM. As for the experimental part:
Growth inhibition of the BT-549 human tumor cell line is measured as a screen for anti-cancer activity. Cells are grown in 96 well plates and exposed to the test compound for 48 hours. Compounds are tested at a single concentration, which is 10^-5 M for most compounds. The reported endpoint is percent growth (GI% or GIPRCNT), where numbers from 0 - 100% represent growth inhibition, and numbers from -100% - 0 represent cell death. For example, a value of 40 represents 60% growth inhibition. A value of 0 means no net growth occurred over the course of the experiment. A value of -40 indicates 40% of cells at the beginning of the experiment died by the end of the experiment. A value of -100 means all cells are dead at the end of the experiment.
NCI-60 Human Tumor Cell Lines Screen was performed using the standard one-dose NCI protocol, which is described in more detail at https://dtp.cancer.gov/discovery_development/nci-60/default.htm.
Compounds with GIPRCNT values below 10 were considered active. Activity score was based on GIPRCNT using the following formula: […]
Score is 0 for GIPRCNT values of 100 or above, 50 for GIPRCNT values of 0, and 100 for GIPRCNT values of -100.
Consider `CNC(=O)c1cc(Oc2ccc(CC(=O)Nc3cc(C(C)(C)C)nn3C)cc2)ccn1`, for which the growth is 72.6% (inactive).

Still in this test, the particulars now being: 10 µM.
Turning to `CCc1ccccc1-n1c(N)c(C#N)c(-c2ccc(OC)c(OC)c2)c(C#N)c1=O`, the growth was 109% (inactive). Take `COc1ccc(Cl)cc1C(=O)NCCc1ccc(S(=O)(=O)NC(=O)NC2CCCCC2)cc1`: the growth is 109% (inactive) and 107% (inactive). Same read-out and setting: for `CNC(=O)c1cc(Oc2ccc(CC(=O)Nc3cc(C(C)(C)C)nn3C)cc2)ccn1` the value was 82.4% (inactive).

The same test, now with this note: 10 µM unless noted.
With `COC(=O)c1nc(N)nc(C(=O)OC)c1C(=O)c1ccc(OC)cc1`, the growth is 144% (inactive) and 77.1% (inactive). In the case of `N/C(=N\N=C\c1ccc2c(c1)OCO2)N/N=C\c1ccc2c(c1)OCO2`, the growth is 95.6% (inactive) and 67.7% (inactive).

With `OCCN1CCN(CCO)CC1`, the growth was 110% (inactive) and 89.5% (inactive) and 102% (inactive).

In the case of `CCN(CC)CCC(CNc1ccnc2cc(Cl)ccc12)c1ccc(OC)cc1` (stereo not given), the growth was 72.2% (inactive) and 66.1% (inactive). Regarding `Cc1ccc(NCSc2ccc(Cl)cc2)cc1`, the growth is 44.9% (inactive) and 66% (inactive).

On to `CC1=C(/C=C/C(C)=C/C=C/C(C)=C/C=N/NC(=S)NC(=S)N/N=C/C=C(C)/C=C/C=C(C)/C=C/C2=C(C)CCCC2(C)C)C(C)(C)CCC1`, for which the growth was -24.7% (active) and 5.7% (active). Still for that read-out and setting: for `O=S(=O)(Nc1ccccc1)C1CCCCC1` the value was 121% (inactive). `CC(C)(O)Cn1cc(-c2ccc3nc(OC4CC4)ccc3c2)c2c(N)ncnc21`: the growth is 84.7% (inactive) and 66.4% (inactive). For the compound `Oc1ccccc1/C=N\NC(=S)N/N=C/c1ccccc1O`, the growth was 47.3% (inactive) and 49.8% (inactive). With `Nc1nc2ncc(CNc3ccc(C(=O)N[C@@H](CCc4nn[nH]n4)C(=O)O)cc3)nc2c(=O)[nH]1`, the growth is 88.7% (inactive) and 107% (inactive).

Turning to `CCOc1ccc2c(S(=O)(=O)O)cccc2c1[N+](=O)[O-]`, the growth was 119% (inactive) and 103% (inactive).

As for `O=C(Nc1ccc(Cl)cc1)c1cc2ccccc2cc1O`, the growth was 23.3% (inactive). Same read-out and setting: the same measure for `O=C1OC2(c3ccccc31)c1ccc(O)c(O)c1Oc1c2ccc(O)c1O`: 118% (inactive); for `Nc1ccc(N=Nc2ccc(S(=O)(=O)O)cc2)cc1S(=O)(=O)O`: 120% (inactive) and 148% (inactive). For `Nc1nc(SC/C=C/CCl)c2[nH]cnc2n1`, the growth is 103% (inactive) and 126% (inactive).

As for `Cc1ccc2nc3c(nc2c1)-c1cccc2cccc-3c12`, the growth was 111% (inactive).

Turning to `CCOC(=O)c1c(C)oc(C)c(C(=O)OCC)c1=O`, the growth was 79.4% (inactive) and 100% (inactive). On the same count and under the same terms, the same measure for `NC(=S)NS(=O)(=O)c1ccc(N)cc1`: 128% (inactive); for `CNc1cc(-c2cccc(OC(F)(F)F)c2)nc2ccc(N3CCCC3)cc12`: -81.3% (active) and 74.1% (inactive) and 76.4% (inactive); for `COc1ccc2cc3[n+](cc2c1OC)CCc1cc2c(cc1-3)OCO2`: 28.8% (inactive) and 32.3% (inactive). The same measure, in the same setting: the same measure for `COc1ccccc1/C=N\N=C(N/N=C/c1ccccc1OC)N/N=C/c1ccccc1OC`: 80.8% (inactive) and 39.1% (inactive). Same read-out and setting: the same measure for `OC(COc1cccc2ccccc12)CN1CCN(c2ccc(Cl)cc2)CC1` (stereo not given): 85.4% (inactive) and 134% (inactive); for `CC1CCCC(=O)O1` (stereo not given): 104% (inactive) and 105% (inactive).

As to `COc1cc(C(=O)N/N=C/c2ccc(N(C)C)cc2)cc(OC)c1OC`, the growth was -2.93% (active). For the compound `Fc1ccccc1Nc1n[nH]c(=S)s1`, the growth is 112% (inactive). Same read-out and setting: for `Nc1cc(-c2cccc(OC(F)(F)F)c2)nc2ccc(N3CCCC3)cc12` the value was 16.2% (inactive) and 26.9% (inactive) and 3.22% (active).

On to `COC(=O)[C@H]1CCCN1C(=O)C1CCCN1C(=O)[C@@H](Cc1ccccc1)NC(=S)Nc1cc(C(F)(F)F)cc(C(F)(F)F)c1` (stereo not given in full), for which the growth was 112% (inactive) and 96.8% (inactive). Consider `COc1ccc2nc(Cl)cc(C)c2c1`, for which the growth was 130% (inactive) and 92% (inactive). The same measure, in the same setting: the same measure for `O=S1(=O)CC(Br)C(Br)C1` (stereo not given): 77.7% (inactive) and 82.9% (inactive); for `CC(C)CNC(=O)c1ccccc1C(=O)NC1(C(=O)NCC(C)C)CCCC1`: 122% (inactive) and 115% (inactive). As to `O=C(O)C1C2C=CC(C2)C1C(=O)O` (stereo not given), the growth was 96.8% (inactive) and 58.3% (inactive) and 105% (inactive). For `Cc1n[nH]c(=O)n(/N=C\c2c[nH]c3ccccc23)c1=O`, the growth was 117% (inactive). For the compound `C#CCN(C)Cc1ccccc1`, the growth is 94.6% (inactive) and 141% (inactive).

Still in this test, the particulars now being: 30 µM.
As to `CNC(=O)c1cc(Oc2ccc(CC(=O)Nc3cc(C(C)(C)C)nn3C)cc2)ccn1`, the growth was 81% (inactive).

Still in this test, the particulars now being: 100 µM.
For `CCc1ccccc1-n1c(N)c(C#N)c(-c2ccc(OC)c(OC)c2)c(C#N)c1=O`, the growth is -17.8% (active). Consider `COc1ccc(Cl)cc1C(=O)NCCc1ccc(S(=O)(=O)NC(=O)NC2CCCCC2)cc1`, for which the growth is 67% (inactive).
